DT40 TDP1 CPT: growth inhibition of DT40 Tdp1-/-;hTDP1 cells with camptothecin (screen for TDP1 inhibitors). chicken DT40 Tdp1-/-;hTDP1 cells + 20 nM CPT, ATP luminescence, 48 h. actives 12% (n = 420,000). Potency, µM (doses to about 46.2 µM), without a hit: top-dose activity change, negative = growth inhibition, usual class: inhibitors. AID 686979; note: potency is the fitted concentration of half-maximal effect; nearly all actives have a fitted effect of over 55% in size
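Chicken DT40 Tdp1-/- cells complemented with human TDP1, 400 cells/well, exposed to compounds plus 20 nM camptothecin for at least 48 h at 37 C; viability read as ATP content by CellTiter-Glo luminescence.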
HT1080 IDH1KD tx: HT-1080 IDH1 knockdown cell toxicity (counter line) | AID 686971 | actives 2% (n = 360,000) | HT-1080 IDH1 knockdown viability, ATP luminescence, 48 h | Potency, µM (highest dose often 46.1 µM), for inactives: at the highest dose activity, negative = toxicity, actives largely listed as cytotoxic;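 note: potency is the fitted concentration of half-maximal effect; 0% = DMSO wells and -100% = cell-free medium wells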
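IDH1KD HT-1080 cells, 750/well, RPMI + 5% FBS; compound pinned after 2 h settling; 48 h, 37 °C; CellTiter-Glo luminescence; % activity normalised to DMSO and no-cell wells; curves fitted, classed by r2 and efficacy.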
HT1080-NT tox: kills 2HG-producing HT-1080-NT fibrosarcoma cells; HT-1080-NT fibrosarcoma viability, CellTiter-Glo ATP luminescence, 48 h; Potency, µM (titrated, usually from 46.1 µM), without a hit: top-dose activity, negative = less viability, usual class: cytotoxic; actives 1.6% (n = 360,000); AID 686970;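 note: NT is the 2HG producing partner of a matched IDH1 knockdown line; potency is the fitted concentration of half-maximal effect; 0% = DMSO-treated cells and -100% = media-only wells without cells; nearly all actives have a fitted effect of over 55% in size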
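Fibrosarcoma NT cells, 750 per well in 5% FBS RPMI, were exposed to compound for 48 hours. Viability: CellTiter-Glo luminescence.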
IL1B secr inh: inhibitors of inflammasome signaling (IL-1 beta secretion). AID 743279. actives 4.7% (n = 360,000). activity change, % at 57.5 µM. THP-1 LPS/ATP IL-1B secretion, AlphaLISA, 16 h; hits give low values; in the data active = activity change below about -50%; inconclusive = mostly about -30% to -49%
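THP-1 cells pretreated 1 hr with compounds (up to 57.5 uM final), then stimulated with LPS (250 ng/mL final) plus ATP (1.25 mM final); secreted IL-1B measured by AlphaLISA after 16 hr, decreased signal indicating inhibition.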
DT40 TDP1 no CPT: qHTS for Inhibitors of human tyrosyl-DNA phosphodiesterase 1 (TDP1): qHTS in cells in absence of CPT; Potency, µM (doses to about 46.2 µM), inactives show at the highest dose activity change, negative = growth inhibition, actives largely listed as inhibitors; DT40 Tdp1-/- hTDP1 cells, no CPT, ATP luminescence, 48 h; actives 15% (n = 420,000); note: potency is the fitted concentration of half-maximal effect; nearly all actives have a fitted effect of over 55% in size
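Growth kinetics read by CellTiter-Glo luminescence after ≥48 hr at 37 °C. Cells: DT40 Tdp1-/- stably carrying human TDP1, 400 per well, compound exposure in the absence of CPT (DMSO vehicle).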
* = called active by the depositor; [ ] = remark or other dose. This is a sample that favours compounds with a hit; in the whole collection about 19% have one here. Unless noted, calls come from the whole dose curve; as a rule, active = well fitted curve in the direction sought with a large enough effect; inconclusive = small, poorly fitted or top-dose-only effect, or another doubt; inactive = no such curve, though single readings can be large; an effect the other way counts as inactive or inconclusive. Unless noted, % is set by controls: 0 for no effect and ±100 for the full control effect.

For COc1ccc(C(CCN2CCCC2)c2c(OC)cc(OC)c3c(-c4ccccc4)cc(=O)oc23)cc1 (configuration not stated) the results were DT40 TDP1 CPT inconclusive, HT1080 IDH1KD tx -2.6%, HT1080-NT tox inconclusive, IL1B secr inh -5.8 and DT40 TDP1 no CPT 16.4µM*.
`O=C(CN(Cc1ccc2c(c1)OCO2)C(=O)c1cnsn1)NC1CCCC1` gave DT40 TDP1 CPT 15.0%, HT1080 IDH1KD tx 19.5%, HT1080-NT tox 3.0%, IL1B secr inh -3.4 and DT40 TDP1 no CPT -7.3%.
CCOC(=O)Cn1nc(-c2ccccc2)c2cnc3ccc(OCC)cc3c21 was read as DT40 TDP1 CPT 13µM* and DT40 TDP1 no CPT 20.6µM*.
`COc1cc(/C=C/C(=O)O)cc(Br)c1O` gave DT40 TDP1 CPT 1.6%, HT1080 IDH1KD tx -15.7%, HT1080-NT tox -6.3%, IL1B secr inh 14.7 and DT40 TDP1 no CPT -1.5%.
Screening CCCCc1nnc(NC(=O)CCS(=O)(=O)c2ccc(Cl)cc2)s1 returned DT40 TDP1 CPT 6.51µM*, HT1080 IDH1KD tx 5.4%, HT1080-NT tox -4.5%[9.24 µM], IL1B secr inh 28.8 and DT40 TDP1 no CPT 7.31µM*.
Screening CCOc1ccccc1NC(=O)CCn1cccc1 returned DT40 TDP1 CPT -5.7%, HT1080 IDH1KD tx 13.6%, HT1080-NT tox 5.5%, IL1B secr inh -15.7 and DT40 TDP1 no CPT 8.9%.
`COC(=O)C1C(=O)C2=C(CC1C)NC(C)=C(C(=O)OCc1ccc(OC)cc1)C2c1ccc(C)o1` (configuration not stated) gave DT40 TDP1 CPT inconclusive, HT1080 IDH1KD tx -18.4%, HT1080-NT tox -4.4%, IL1B secr inh -21.0 and DT40 TDP1 no CPT 10.3µM*.
Screening Cc1ccc(/C=C/c2onc(C)c2S(=O)(=O)N2CCC(C(=O)N3CCN(c4ccccc4F)CC3)CC2)cc1 returned DT40 TDP1 CPT 20.6µM* and DT40 TDP1 no CPT 2.59µM*.
For COC(=O)[C@@]1(Cc2ccc(F)cc2)[C@H]2c3cc(C(=O)N4CCCC4)n(Cc4ccc(S(C)(=O)=O)cc4)c3C[C@H]2CN1C(=O)c1ccccc1 the results were DT40 TDP1 CPT inconclusive, HT1080 IDH1KD tx inconclusive, HT1080-NT tox -27.7%, IL1B secr inh -21.5 and DT40 TDP1 no CPT 18.4µM*.
For CCCCOCCOC(=O)C1OC1(C)c1ccccc1 (configuration not stated) the results were DT40 TDP1 CPT -11.4%, HT1080 IDH1KD tx 8.3%, HT1080-NT tox 2.7%, IL1B secr inh 9.1 and DT40 TDP1 no CPT -8.4%.
Screening CC1=Nc2ccccc2N=C(NC(=O)CSC(=S)N2CCCCC2)C1c1ccccc1 (configuration not stated) returned DT40 TDP1 CPT -19.7%, HT1080 IDH1KD tx -0.6%, HT1080-NT tox 0.0%, IL1B secr inh -15.6 and DT40 TDP1 no CPT inconclusive.
Screening Cc1nc(Cl)sc1C(=O)Nc1cccc(C(F)(F)F)c1 returned DT40 TDP1 CPT -1.6%, HT1080 IDH1KD tx 21.6%, HT1080-NT tox 17.8%, IL1B secr inh -5.0 and DT40 TDP1 no CPT -22.8%.
`Cc1nc(C#N)nc(Oc2ccccc2)c1Cl` gave DT40 TDP1 CPT -13.0%, HT1080 IDH1KD tx 19.6%, HT1080-NT tox 16.3% and DT40 TDP1 no CPT -24.1%.
`Cc1nc(N2CCC(C)CC2)c2nnn(Cc3ccccc3)c2n1` gave DT40 TDP1 CPT inconclusive, HT1080 IDH1KD tx inconclusive, HT1080-NT tox inconclusive, IL1B secr inh 0.0 and DT40 TDP1 no CPT inconclusive.
Screening COc1cc2sc(-c3ccc(S(C)(=O)=O)cc3)c(-c3ccc4c(c3)OCO4)c2cc1OC returned DT40 TDP1 CPT -10.4%, HT1080 IDH1KD tx -17.9%, HT1080-NT tox -13.8%, IL1B secr inh -14.5 and DT40 TDP1 no CPT inconclusive.
`CNc1nn(-c2cccc(Cl)c2)nc1N` gave DT40 TDP1 CPT inconclusive, HT1080 IDH1KD tx -12.4%, HT1080-NT tox -12.7%, IL1B secr inh -12.5 and DT40 TDP1 no CPT 2.06µM*.
CC[C@@H]1C=C(C(=O)O)[C@H](c2ccc(C)cc2)N1S(=O)(=O)c1ccc(C)cc1 was read as DT40 TDP1 CPT 9.3%, HT1080 IDH1KD tx -1.9%, HT1080-NT tox -11.2%, IL1B secr inh 44.5 and DT40 TDP1 no CPT 5.6%.
For CC(C)NC(=O)Cn1nc(N2CCN(c3ccccc3)CC2)ccc1=O the results were DT40 TDP1 CPT -3.4% and DT40 TDP1 no CPT 1.6%.
COc1ccccc1N1CCN(CCCCN2C(=O)C3CCCCN3C2=O)CC1 (configuration not stated) was read as DT40 TDP1 CPT 25.9µM*, HT1080 IDH1KD tx -19.2%, HT1080-NT tox -25.1%, IL1B secr inh 20.7 and DT40 TDP1 no CPT inconclusive.
`Cc1cccc(NC(=O)CN(CC2CCCO2)C(=O)c2cc3ccccc3o2)c1C` (configuration not stated) gave DT40 TDP1 CPT inconclusive, HT1080 IDH1KD tx 7.9%, HT1080-NT tox 10.2%, IL1B secr inh -9.6 and DT40 TDP1 no CPT inconclusive.
For COc1ccc(NC2=C(Cl)C(=O)N(c3ccccc3)C2=O)c(OC)c1 the results were DT40 TDP1 CPT 18.4µM*, HT1080 IDH1KD tx 6.3%, HT1080-NT tox 11.8%, IL1B secr inh -22.1 and DT40 TDP1 no CPT 8.3%.
`COc1ccc(S(=O)(=O)N2CCC(Oc3ccc(-n4cnnn4)cc3)CC2)cc1` gave DT40 TDP1 CPT 10.3µM* and DT40 TDP1 no CPT -24.8%.
`COC(=O)C1C(=O)C2=C(CC1C)NC(C)=C(C(=O)OCCOc1ccccc1)C2c1ccc(C)o1` (configuration not stated) gave DT40 TDP1 CPT 23.1µM*, HT1080 IDH1KD tx -2.2%, HT1080-NT tox 2.1%, IL1B secr inh 0.0 and DT40 TDP1 no CPT 16.4µM*.
`COc1cc(C(=O)N(C)CCOc2ccc(C)cc2)ccc1OC1CCN(C(C)=O)CC1` gave DT40 TDP1 CPT 5.6%, HT1080 IDH1KD tx 0.7%, HT1080-NT tox 7.3%, IL1B secr inh 18.3 and DT40 TDP1 no CPT -24.6%.
COCCN1CCN(c2c(C)c(C)nc3cc(-c4cccc(OC)c4)nn23)CC1 was read as DT40 TDP1 CPT inconclusive, HT1080 IDH1KD tx -7.6%, HT1080-NT tox -17.6%, IL1B secr inh -3.4 and DT40 TDP1 no CPT inconclusive.
`Cc1nc(C(=O)NNC(=O)c2ccc(C(F)(F)F)cc2)cs1` gave DT40 TDP1 CPT inconclusive, HT1080 IDH1KD tx inconclusive, HT1080-NT tox -24.4%, IL1B secr inh 55.3 and DT40 TDP1 no CPT 20.6µM*.
For C=CCN1/C(=C(\C#N)C2=NS(=O)(=O)c3ccccc32)N(C)c2ccccc21 the results were DT40 TDP1 CPT 1.0%, HT1080 IDH1KD tx 7.08µM*, HT1080-NT tox 12.6µM*, IL1B secr inh -9.1 and DT40 TDP1 no CPT -2.6%.
For CCCN(CCC)S(=O)(=O)c1ccc(C(=O)Nc2nnc(-c3cccc(OC)c3)o2)cc1 the results were DT40 TDP1 CPT 5.8µM*, HT1080 IDH1KD tx inconclusive, HT1080-NT tox inconclusive, IL1B secr inh 43.9 and DT40 TDP1 no CPT 5.17µM*.

Screens as filed in PubChem BioAssay.
